Source: PubChem
In the library only some 2.3% were active in any assay of this set; here they are far more common.
iPSC_survival_up: increases survival of single human iPS cells. hiPSC single-cell survival, ATPlite luminescence; 100% = ROCK inhibitor wells, 0% = DMSO. survival enhancement, % at 20 µM. 360,000 tested, 0.044% active; in the data active = survival enhancement above about 18%;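 note: cells exposed to compounds for 16 hours before the ATP read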
LGR2_inh: inhibitors of bursicon-induced Drosophila LGR2 receptor cAMP signaling. HEK293 LGR2, CRE-luciferase, bursicon-stimulated, 4 h. inhibition, % at 9.99 µM. 380,000 tested, 0.35% active;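 active = drop in luminescence signal, shown as inhibition above about 50% in the replicate tests, limit read from the data, passing the limit was not always enough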;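 note: agonist challenge used bursicon conditioned medium at about half maximal strength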
HIF-2a_inh: blocks HIF-2a reporter activity; 786-0 RCC cells HIF-2a reporter, luciferase luminescence, overnight; inhibition, % at 18.8 µM; AID 624352; 360,000 tested, 0.72% active;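 active = inhibition of the luminescence signal of 40% or more relative to plate controls, in a single-dose primary screen at 18.75 µM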
TWEAK_Fn14_block: inhibitors of TWEAK-Fn14 interaction signaling. TWEAK-stimulated Fn14 reporter cells, luciferase luminescence, 8 h. inhibition, % at 10 µM. 360,000 tested, 2% active; in the data active = inhibition above about 50%
KKLEB_cytotox: CF airway cell cytotoxicity counter-screen | 360,000 tested, 0.36% active | activity change (cytotoxicity), % at 5 µM | AID 602141 | KKLEB CF airway cells viability, ATPlite luminescence, overnight; stronger effect = lower value; cells stimulated with P. aeruginosa culture filtrate;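 active = corrected activity change at or below -50% at 5 µM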
CF_NFkB_inh: inhibitors of cystic fibrosis induced NF-kB | 360,000 tested, 0.86% active | KKLEB NF-kB-GFP reporter, PAF-induced, GFP fluorescence overnight | inhibition, % at 5 µM | AID 588850;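 active = at least 50% inhibition at 5 µM, scaled per plate between neutral and stimulator controls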;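 note: PAF is a Pseudomonas aeruginosa culture filtrate used as stimulus; plate controls were PAF-stimulated DMSO wells for no effect and unstimulated DMSO wells for full effect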
An asterisk follows results filed as active; . = no result given.

SMILES iPSC_survival_up LGR2_inh HIF-2a_inh TWEAK_Fn14_block KKLEB_cytotox CF_NFkB_inh
Cc1nc(CN(C)c2ncnc3ccc(-c4ccc5c(c4)OCO5)cc23)cs1 -1 24 55* 27 -13 -19
C/C(=N/Nc1ncc(Br)cn1)c1ccc(Br)cc1 -1 -9 -70 -34 -4 11
C[C@@H]1CCCCO[C@H](CN(C)C(=O)Nc2cccc3ccccc23)[C@@H](C)CN([C@@H](C)CO)C(=O)c2cc(NS(=O)(=O)c3ccccc3)ccc2O1 . 12 . . . .
O=C(NCC[C@@H]1CC[C@@H](NS(=O)(=O)c2ccccc2F)[C@@H](CO)O1)c1ccc(F)cc1 . -12 . . . .
C[C@]12C=CC(=O)C=C1CC[C@@H]1[C@@H]2[C@@H](O)C[C@@]2(C)[C@H]1CC[C@]2(O)C(=O)COC(=O)CCC(=O)NCCc1ccc(O)cc1 0 8 13 -4 34 80*
CC(C)c1ccc(-c2nc3ccccc3s2)cc1 -1 100* 77* 107* -79* 21
COc1ccccc1NS(=O)(=O)c1cccc(NC(=O)Nc2cccc(Cl)c2)c1 1 28 13 81* -8 18
